The record followed here is PubChem BioAssay (Tox21).

Several values for one entry are separate records, joined by “and”; a condition that tells them apart may be missing. Identical values can stand only once. Records with an inconclusive call do not appear. Where a call stands in place of a potency, no number is given. A number with no mark means an inactive call. Activity calls are given as the source filed them. Calls come from the whole dose curve; as a rule, active = well fitted cell-killing curve with a large enough effect in the repeat runs; inconclusive = weak or mixed curves, or effect the other way; inactive = flat fitted curve, though single readings scatter.
Potency is the fitted concentration of half-maximal effect.

This experiment is described as follows: cAMP Responsive Elements (CRE) small molecule agonists, cell-based qHTS assay: qHTS cell viability counter screen (AID 2060914). Note: nearly all actives have a fitted effect of over 50% in size. The settings on record: CRE-bla HEK293T viability, CellTiter-Glo luminescence, 5 h; series mostly up to 92.4 µM. Summed up: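 In the same wells as the reporter read, viability of CRE-bla HEK 293T cells was quantified by CellTiter-Glo luminescence after a 3 h compound exposure.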
As to `Oc1cccc2cccnc12`, the Potency entry was “inactive”. For `N#Cc1c(Cl)cccc1Cl`, the Potency result was “inactive”. Still for that read-out and setting: in the case of `CC(C)(c1ccccc1)c1ccc(O)c(C(C)(C)c2ccccc2)c1` it was 60.6 µM (active) and 61.1 µM (active); in that of `CCOP(OCC)OCC`, “inactive”.

For `CCCCNC(=O)OCC#CI`, the Potency entry is “inactive”. On the same count and under the same terms, as for `Clc1cc(Cl)c(Cl)c(Cl)c1`, the entry is “inactive”; as for `O=C(CCl)c1ccc(Cl)cc1Cl`, “inactive”; as for `CCC(Cl)[N+](=O)[O-]` (stereo not given), “inactive”.

Take `O=Cc1ccco1`: the Potency result was “inactive”. The same measure, in the same setting: as for `Oc1ccccc1Cl`, the entry is “inactive”. Still for that read-out and setting: as for `CS(=O)(=O)c1ccc(C(=O)C2C(=O)CCCC2=O)c(Cl)c1COCC(F)(F)F`, the entry is “inactive”.

As for `CCOP(=O)(OCC)OCC`, the Potency entry is “inactive”. Still for that read-out and setting: as for `ClC(Cl)C(Cl)(Cl)Cl`, the entry is “inactive”. Still for that read-out and setting: in the case of `CCCCP(CCCC)CCCC` it was “inactive”; in that of `CCCCC(CC)COC(=O)Cl` (stereo not given), “inactive”. On the same count and under the same terms, in the case of `CC1(C)CON(Cc2ccccc2Cl)C1=O` it was “inactive”. Turning to `CCCCC(C#N)(Cn1cncn1)c1ccc(Cl)cc1` (stereo not given), the Potency result is “inactive”. With `C[C@]12CC[C@H]3[C@@H](CC=C4C[C@@H](O)CC[C@@]43C)[C@@H]1CC[C@@H]2O`, the Potency result was “inactive”. As to `CC#Cc1cc(C)nc(Nc2ccccc2)n1`, the Potency result is “inactive”. Still for that read-out and setting: in the case of `CC(C)[C@]12CC(=O)[C@H](C)[C@H]1C2` it was “inactive”; in that of `CCC(C)c1cc([N+](=O)[O-])cc([N+](=O)[O-])c1O` (stereo not given), “inactive”; in that of `O=C(O)CF`, “inactive”. Same read-out and setting: as for `CS(=O)(=O)Cl`, the entry is “inactive”. The same measure, in the same setting: as for `C/C(=C\c1ccccc1)[N+](=O)[O-]`, the entry is “inactive”.

Turning to `CC(C)=CC1C(C(=O)OC(C#N)c2cccc(Oc3ccccc3)c2)C1(C)C` (stereo not given), the Potency result was “inactive”. On the same count and under the same terms, as for `Nc1ccccc1Cl`, the entry is “inactive”; as for `c1cncc([C@@H]2CCCCN2)c1`, “inactive”; as for `O=[N+]([O-])O.O=[N+]([O-])O.[Cd]`, “inactive”.

Regarding `CCCCCCCCc1ccc(O)cc1`, the Potency result was “inactive”. For the molecule `CC(=O)[O-].CC(=O)[O-].CC(=O)[O-].[Sb+3]`, the activity change, negative = cytotoxicity is -8.91% [at 3.27 µM]. Consider `O=S(=O)(Cl)c1ccccc1`, for which the Potency result was “inactive”. The same measure, in the same setting: as for `O=[N+]([O-])c1cccc2cccnc12`, the entry is “inactive”. Still for that read-out and setting: as for `CNC(=O)NC(O)C(Cl)(Cl)Cl` (stereo not given), the entry is “inactive”. On the same count and under the same terms, as for `OC(O)C(Cl)(Cl)Cl`, the entry is “inactive”; as for `O=c1c(C2CC(c3ccc(-c4ccc(Br)cc4)cc3)Cc3ccccc32)c(O)sc2ccccc12` (stereo not given), “inactive”.

`O=C(O)C1C2CCC(O2)C1C(=O)O` (stereo not given): the Potency result is “inactive”.

Consider `ClCc1ccc(Cl)cc1Cl`, for which the Potency entry was “inactive”. `O=C(O)CCCCCCNC1c2ccccc2CCc2ccccc21`: the Potency result is “inactive”. In the case of `ClCc1cccnc1`, the Potency entry is “inactive”.

Regarding `[Cl][Hg][c]1ccccc1`, the Potency is 30.6 µM (active).
